Compounds with a hit are over-represented: about 4% of the library has one in this group of screens.
GRIN3A LBD mod – modulates the human NR3A ligand-binding domain; NR3A LBD differential scanning fluorimetry, Tm shift; 0% = protein alone, 100% = glycine-bound protein; Tm shift relative to glycine control, % at 25 µM; 340,000 tested, 2.5% active; AID 1259313;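 active = melting temperature shift of at least 10% of the positive control shift, at one fixed dose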
FAS-TE inh – FAS thioesterase (human) inhibition | P49327 | recombinant FAS-TE, OMFH fluorogenic substrate, fluorescence endpoint | inhibition, % at 15 µM | 360,000 tested, 0.67% active | AID 602261;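 active = compounds whose normalised, plate-corrected inhibition of enzyme fluorescence in the single-dose primary screen is 50% or more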
ADAM17 inh – inhibits human ADAM17 | P78536 | inhibition, % at 6.95 µM | 370,000 tested, 0.83% active | recombinant ADAM17, EDANS/DABCYL FRET peptide cleavage;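 active = inhibition above the mean of compounds lying between control limits plus 3 SD, set per campaign, cut at about 8.5% in these data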
aDG glyco up – increases alpha dystroglycan glycosylation; Pro5-aDG cells, alpha-DG glycosylation AlphaScreen (IIH6); 0% Pro5, 100% B10-LARGE cell signal; activation, % at 10 µM; 360,000 tested, 0.22% active;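 active = activation of at least 8% versus controls, or a plate z-score of at least 8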;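 note: Pro5 are CHO cells carrying HIG-tagged alpha-DG that lacks glycosylation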
ADAM10 inh – inhibits human ADAM10. recombinant ADAM10, EDANS/DABCYL FRET peptide cleavage, 3 h. inhibition, % at 7 µM. 370,000 tested, 0.62% active;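 active = inhibition above a per-campaign cutoff equal to the mean of compounds falling between control-based bounds plus 3 SD, cut at about 20% in these data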
Target sequence (O14672 214-748 limits assumed): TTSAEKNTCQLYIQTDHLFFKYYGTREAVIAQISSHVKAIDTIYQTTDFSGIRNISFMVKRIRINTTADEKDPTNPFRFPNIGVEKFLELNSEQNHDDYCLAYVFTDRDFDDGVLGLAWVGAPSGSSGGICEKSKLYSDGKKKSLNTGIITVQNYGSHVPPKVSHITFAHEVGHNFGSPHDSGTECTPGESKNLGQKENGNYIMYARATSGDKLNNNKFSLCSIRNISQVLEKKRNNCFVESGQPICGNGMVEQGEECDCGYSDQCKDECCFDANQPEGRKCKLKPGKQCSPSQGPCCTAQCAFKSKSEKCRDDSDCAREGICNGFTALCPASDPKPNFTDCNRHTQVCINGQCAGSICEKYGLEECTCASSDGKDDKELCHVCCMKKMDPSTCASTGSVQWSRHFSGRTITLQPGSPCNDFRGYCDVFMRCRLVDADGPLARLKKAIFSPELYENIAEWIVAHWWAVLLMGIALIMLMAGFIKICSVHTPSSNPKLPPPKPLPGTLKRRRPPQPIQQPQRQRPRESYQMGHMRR
Numbers stand for hits.

`Oc1ccc(Nc2nc(-c3cccnc3)cs2)cc1` gave GRIN3A LBD mod inactive, FAS-TE inh inactive and aDG glyco up inactive.
For CCOC(=O)c1nn(-c2ccc(C)cc2)cc1O the results were GRIN3A LBD mod inactive, FAS-TE inh inactive, ADAM17 inh inactive, aDG glyco up inactive and ADAM10 inh inactive.
`O=C1CCCN1c1ccc(S(=O)(=O)NCCc2ccc(Cl)cc2)cc1` gave GRIN3A LBD mod inactive, FAS-TE inh inactive and aDG glyco up inactive.
Screening CSc1ccccc1NC(=O)CO/N=C(\C)c1cc2ccccc2o1 returned GRIN3A LBD mod 11, FAS-TE inh inactive, ADAM17 inh inactive, aDG glyco up inactive and ADAM10 inh inactive.
For O=C(Nc1nc(-c2cccnc2)cs1)c1ccc([N+](=O)[O-])cc1 the results were GRIN3A LBD mod inactive, FAS-TE inh inactive, ADAM17 inh inactive, aDG glyco up inactive and ADAM10 inh inactive.
Screening Cc1ccc(Nc2nc(-c3cccs3)cs2)nc1 returned GRIN3A LBD mod 24, FAS-TE inh inactive, ADAM17 inh inactive, aDG glyco up inactive and ADAM10 inh inactive.
Screening O=c1c2sccc2nc(SCc2cc(=O)n3cc(Cl)ccc3n2)n1-c1ccc(F)cc1 returned GRIN3A LBD mod inactive, FAS-TE inh inactive, ADAM17 inh inactive, aDG glyco up inactive and ADAM10 inh inactive.
Cc1c(C(=O)N2CCc3ccccc32)oc2ccccc12 was read as GRIN3A LBD mod 14.3, FAS-TE inh inactive, ADAM17 inh inactive, aDG glyco up inactive and ADAM10 inh inactive.
For COC(=O)[C@H](CCSC)NC(=O)Cn1cnc(C(=O)Nc2ccc(C)c(C)c2)n1 the results were GRIN3A LBD mod 13, FAS-TE inh inactive, ADAM17 inh inactive, aDG glyco up inactive and ADAM10 inh inactive.
O=S(=O)(Nc1ncnc2sc3c(c12)CCC3)c1cc(F)ccc1F was read as GRIN3A LBD mod inactive, FAS-TE inh inactive, ADAM17 inh inactive, aDG glyco up inactive and ADAM10 inh inactive.
CC(C)c1c(C(=O)N/N=C/c2cccc(OCc3ccc(F)cc3)c2)nnn1-c1nonc1N was read as GRIN3A LBD mod 27, FAS-TE inh inactive, ADAM17 inh inactive, aDG glyco up inactive and ADAM10 inh inactive.
`Cn1cc(CCC(=O)NCc2cccc(Cl)c2)c2ccccc21` gave GRIN3A LBD mod inactive, FAS-TE inh inactive, ADAM17 inh inactive, aDG glyco up inactive and ADAM10 inh inactive.
COc1cccc(/C=N/NC(=O)c2nnn(-c3nonc3N)c2CN(C)c2ccccc2)c1 was read as GRIN3A LBD mod 20, FAS-TE inh inactive, ADAM17 inh inactive, aDG glyco up inactive and ADAM10 inh inactive.
For CCOC(=O)[C@]12CCCC=C1N(Cc1ccc3c(c1)OCO3)C(=O)[C@H](CC(=O)NCc1cccc(C(F)(F)F)c1)C2 the results were FAS-TE inh inactive, ADAM17 inh inactive, aDG glyco up inactive and ADAM10 inh inactive.
For Brc1ccc(-c2nnc3sc(CNCc4ccc5c(c4)OCO5)cn23)cc1 the results were GRIN3A LBD mod inactive, FAS-TE inh inactive, ADAM17 inh inactive, aDG glyco up inactive and ADAM10 inh inactive.
O=C(CC1CCCCC1)NCCS(=O)(=O)N1CCN(c2ccccc2)CC1 was read as GRIN3A LBD mod inactive, FAS-TE inh inactive, ADAM17 inh inactive, aDG glyco up inactive and ADAM10 inh inactive.
Screening Oc1ccccc1-c1nc2c3ccccc3c3ccccc3c2[nH]1 returned GRIN3A LBD mod 37.3, FAS-TE inh inactive, ADAM17 inh inactive, aDG glyco up inactive and ADAM10 inh inactive.
For O=C(COc1ccccc1C(=O)N/N=C\c1ccc(O)c(O)c1)N/N=C/c1ccc(O)c(O)c1 the results were GRIN3A LBD mod 13, FAS-TE inh inactive and aDG glyco up inactive.
For Cc1ccc(Nc2cc(C)nc(-c3ccccc3O)n2)cc1 the results were GRIN3A LBD mod inactive, FAS-TE inh inactive, ADAM17 inh inactive, aDG glyco up inactive and ADAM10 inh inactive.
`O=C(/C=C/c1ccccc1)NC(NC(=S)Nc1ccc(Cl)cc1)C(Cl)(Cl)Cl` (configuration not stated) gave GRIN3A LBD mod 25, FAS-TE inh inactive, ADAM17 inh inactive, aDG glyco up inactive and ADAM10 inh inactive.
CCOc1ccc2nc(NC(=O)/C=C/c3ccc4c(c3)OCO4)sc2c1 was read as GRIN3A LBD mod 34.6, FAS-TE inh inactive, ADAM17 inh inactive, aDG glyco up inactive and ADAM10 inh inactive.
CCN(CC)CCCN1CC(O)=C(c2nc3ccccc3s2)C1=N was read as GRIN3A LBD mod 18, FAS-TE inh inactive, ADAM17 inh inactive, aDG glyco up inactive and ADAM10 inh inactive.
`COc1ccc(NC(=S)Nc2ccc(OCc3ccccc3)cc2)c(OC)c1` gave GRIN3A LBD mod 10, FAS-TE inh inactive, ADAM17 inh inactive, aDG glyco up inactive and ADAM10 inh inactive.
Screening O=C1NC(Cc2ccccc2)c2nc3ccccc3c(=O)n2-c2ncccc21 (configuration not stated) returned FAS-TE inh inactive, ADAM17 inh inactive, aDG glyco up inactive and ADAM10 inh inactive.
For O=C(CSc1nc2ccccc2n1CC(=O)N1CCCCC1)N1CCCCC1 the results were GRIN3A LBD mod inactive, FAS-TE inh inactive, ADAM17 inh inactive, aDG glyco up inactive and ADAM10 inh inactive.
Screening CN(CC(=O)Nc1ccc(Cl)cc1)c1ccc(S(=O)(=O)N2CCCCC2)cc1[N+](=O)[O-] returned GRIN3A LBD mod 11, FAS-TE inh inactive, ADAM17 inh inactive, aDG glyco up inactive and ADAM10 inh inactive.
For CCn1c(COc2ccc(=O)n(-c3ccccc3)n2)nnc1SCc1ccccc1C the results were GRIN3A LBD mod inactive, FAS-TE inh inactive, ADAM17 inh inactive, aDG glyco up inactive and ADAM10 inh inactive.
`CN(Cc1c(C(=O)N/N=C/c2cccc(F)c2)nnn1-c1nonc1N)c1ccccc1` gave GRIN3A LBD mod 37, FAS-TE inh inactive, ADAM17 inh inactive, aDG glyco up inactive and ADAM10 inh inactive.
For c1cn(C23CC4CC(CC(C4)C2)C3)cn1 the results were GRIN3A LBD mod inactive, FAS-TE inh inactive, ADAM17 inh inactive, aDG glyco up inactive and ADAM10 inh inactive.
`N#C/C(=C/c1ccc(N2CCCCC2)cc1)c1cccc(F)c1` gave GRIN3A LBD mod 12, FAS-TE inh inactive, ADAM17 inh inactive, aDG glyco up inactive and ADAM10 inh inactive.
CCC1CCc2c(sc(NC(=O)c3ccco3)c2C(N)=O)C1 (configuration not stated) was read as GRIN3A LBD mod 715.0, FAS-TE inh inactive, ADAM17 inh inactive, aDG glyco up inactive and ADAM10 inh inactive.
O=C(Nc1ccncc1)Nc1cccc(Cl)c1Cl was read as GRIN3A LBD mod inactive, FAS-TE inh inactive, ADAM17 inh inactive, aDG glyco up inactive and ADAM10 inh inactive.
Screening Cc1ccc(N(CC(=O)O)S(=O)(=O)c2cccc3nonc23)cc1 returned GRIN3A LBD mod inactive, FAS-TE inh inactive, ADAM17 inh inactive, aDG glyco up inactive and ADAM10 inh inactive.
`CCCCCCc1cc2cc(-c3nnc(-c4ccccc4O)o3)c(=O)oc2cc1O` gave GRIN3A LBD mod 29, FAS-TE inh inactive, ADAM17 inh inactive, aDG glyco up inactive and ADAM10 inh inactive.

Source: PubChem BioAssay
